This note sets out measurements from publication PMC7862700, “An all-to-all approach to the identification of sequence-specific readers for epigenetic DNA modifications on cytosine”.

What all share (assay): DAPPL (digital affinity profiling via proximity ligation, sequencing); 10 mM Tris-HCl pH 7.5, 50 mM NaCl, 1 mM DTT, 4% glycerol, room temperature, 30 min; GST-TFs on glutathione beads, 16-mer random dsDNA library, 0.1% formaldehyde crosslink after washing; high values mean tight binding
One assay has as its target T1, FEV (Homo sapiens, UniProt Q99581 1-238).
T1 sequence: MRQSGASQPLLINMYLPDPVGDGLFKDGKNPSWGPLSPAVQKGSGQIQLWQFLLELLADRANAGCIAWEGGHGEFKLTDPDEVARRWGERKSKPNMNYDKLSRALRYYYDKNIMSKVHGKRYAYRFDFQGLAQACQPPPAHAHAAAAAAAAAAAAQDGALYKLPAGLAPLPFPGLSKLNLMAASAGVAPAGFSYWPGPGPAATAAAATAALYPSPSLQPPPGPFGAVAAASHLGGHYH
The settings on record: protein: recombinant; tags: N-terminal GST; dsDNA, one strand shown. The procedure, abridged:
(§1)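 In yeast, human transcription factors were expressed with a GST fusion, then pulled down on glutathione beads and given DNA barcodes. Pooled with a tag-only sample, they were exposed to 200 nmole of a 16-mer random double-stranded DNA library (Tris/NaCl/DTT/glycerol buffer, room temperature, 30 min), washed, crosslinked with 0.1% formaldehyde, proximity-ligated using BsaI/T4 ligase for 1 h at 37 °C, PCR-amplified and read on an Illumina NextSeq500. Each hexamer's frequency of reads for a factor, divided by the matching frequency for the tag-only sample, gives the binding signal.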

The next assay concerns the target ETV5 (Homo sapiens, UniProt P41161 1-510). The conditions noted are these: protein: recombinant; tags: N-terminal GST; dsDNA, one strand shown. The procedure, abridged:
as §1

The next assay concerns the target HSF1 (Homo sapiens, UniProt Q00613 1-529). The settings on record: protein: recombinant; tags: N-terminal GST; chain copies: 3; dsDNA, one strand shown. The procedure, abridged: as §1
The next assay deals with T2, SPIC (Homo sapiens, UniProt Q8N5J4 1-248).
T2 sequence: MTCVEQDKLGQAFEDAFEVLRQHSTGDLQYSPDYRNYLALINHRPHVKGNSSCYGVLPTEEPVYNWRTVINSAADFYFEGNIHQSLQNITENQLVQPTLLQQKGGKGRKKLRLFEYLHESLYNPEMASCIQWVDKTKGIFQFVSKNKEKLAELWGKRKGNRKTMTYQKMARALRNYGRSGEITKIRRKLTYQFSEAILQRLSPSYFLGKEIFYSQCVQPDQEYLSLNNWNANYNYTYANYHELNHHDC
The conditions noted are these: protein: recombinant; tags: N-terminal GST; dsDNA, one strand shown. The procedure, abridged: as §1

The target of a further assay is ELF4 (Homo sapiens, UniProt Q99607 1-663). The conditions noted are these: protein: recombinant; tags: N-terminal GST; dsDNA, one strand shown. The procedure, abridged: as §1
Chain of ELF4 (Q99607 whole entry): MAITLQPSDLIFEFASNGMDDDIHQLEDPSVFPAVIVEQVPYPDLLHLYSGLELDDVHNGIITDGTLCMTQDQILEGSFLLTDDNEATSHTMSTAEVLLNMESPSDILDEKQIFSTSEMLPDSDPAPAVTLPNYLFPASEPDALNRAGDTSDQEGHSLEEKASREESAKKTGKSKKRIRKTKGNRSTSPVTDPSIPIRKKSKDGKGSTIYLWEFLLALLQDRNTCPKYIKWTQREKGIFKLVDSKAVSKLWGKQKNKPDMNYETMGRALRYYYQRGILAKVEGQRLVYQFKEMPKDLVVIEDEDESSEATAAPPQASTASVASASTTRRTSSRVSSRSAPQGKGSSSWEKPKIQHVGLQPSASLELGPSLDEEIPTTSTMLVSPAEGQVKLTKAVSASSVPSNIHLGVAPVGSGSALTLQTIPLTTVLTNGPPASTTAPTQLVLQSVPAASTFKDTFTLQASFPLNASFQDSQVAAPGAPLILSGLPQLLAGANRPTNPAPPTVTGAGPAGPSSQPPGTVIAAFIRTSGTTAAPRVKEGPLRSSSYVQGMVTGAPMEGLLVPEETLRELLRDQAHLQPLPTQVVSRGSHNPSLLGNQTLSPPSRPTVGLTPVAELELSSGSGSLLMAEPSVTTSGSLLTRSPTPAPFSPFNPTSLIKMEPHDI
The target of another assay is T3, ELK4 (Homo sapiens, UniProt P28324-2 1-405).
T3 sequence: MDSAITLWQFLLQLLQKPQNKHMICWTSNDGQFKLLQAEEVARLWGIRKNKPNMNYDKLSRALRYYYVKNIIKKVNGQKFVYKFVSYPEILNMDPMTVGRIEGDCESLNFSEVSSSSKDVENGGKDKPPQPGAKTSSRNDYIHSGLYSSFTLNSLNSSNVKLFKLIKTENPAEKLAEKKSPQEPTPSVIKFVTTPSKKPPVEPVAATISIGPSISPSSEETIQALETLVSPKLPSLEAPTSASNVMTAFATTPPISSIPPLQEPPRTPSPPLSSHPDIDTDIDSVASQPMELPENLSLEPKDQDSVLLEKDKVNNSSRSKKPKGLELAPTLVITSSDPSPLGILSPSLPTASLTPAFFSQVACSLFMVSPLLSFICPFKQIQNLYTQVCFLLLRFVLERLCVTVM
The settings on record: protein: recombinant; tags: N-terminal GST; dsDNA, one strand shown. The procedure, abridged: as §1

The next assay concerns the target T4, ETV2 (Homo sapiens, UniProt O00321 1-342).
T4 sequence: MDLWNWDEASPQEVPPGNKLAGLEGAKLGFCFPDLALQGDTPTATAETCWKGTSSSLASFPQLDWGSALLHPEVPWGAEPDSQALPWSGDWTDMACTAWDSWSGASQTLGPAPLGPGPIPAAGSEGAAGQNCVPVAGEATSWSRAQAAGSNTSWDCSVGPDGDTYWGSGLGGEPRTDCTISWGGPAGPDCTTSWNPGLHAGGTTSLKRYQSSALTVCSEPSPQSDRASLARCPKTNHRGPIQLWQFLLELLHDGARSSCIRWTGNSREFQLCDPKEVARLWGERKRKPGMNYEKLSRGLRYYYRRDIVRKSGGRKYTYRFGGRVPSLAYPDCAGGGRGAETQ
The settings on record: protein: recombinant; tags: N-terminal GST; dsDNA, one strand shown. The procedure, abridged:
as §1

Another assay addresses T5, ELF3 (Homo sapiens, UniProt P78545 1-371).
T5 sequence: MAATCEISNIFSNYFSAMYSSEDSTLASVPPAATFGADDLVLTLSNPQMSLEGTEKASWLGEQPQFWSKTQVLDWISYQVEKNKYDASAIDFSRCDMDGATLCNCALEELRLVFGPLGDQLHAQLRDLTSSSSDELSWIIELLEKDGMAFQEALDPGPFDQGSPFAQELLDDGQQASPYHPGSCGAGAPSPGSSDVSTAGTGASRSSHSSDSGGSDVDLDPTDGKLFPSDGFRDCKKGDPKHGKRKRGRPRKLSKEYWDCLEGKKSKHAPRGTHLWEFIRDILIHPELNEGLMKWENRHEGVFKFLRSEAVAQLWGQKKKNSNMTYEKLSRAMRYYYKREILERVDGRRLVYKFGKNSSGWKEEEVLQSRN
The conditions noted are these: protein: recombinant; tags: N-terminal GST; dsDNA, one strand shown. The procedure, abridged: as §1

The next assay addresses CRX (Homo sapiens, UniProt O43186 1-299). The settings on record: protein: recombinant; tags: N-terminal GST; dsDNA, one strand shown. The procedure, abridged: as §1
The next assay addresses ETV1 (Homo sapiens, UniProt P50549 1-477). The conditions noted are these: protein: recombinant; tags: N-terminal GST; dsDNA, one strand shown. The procedure, abridged:
as §1

A further assay addresses T6, ERF (Homo sapiens, UniProt P50548 1-548).
T6 sequence: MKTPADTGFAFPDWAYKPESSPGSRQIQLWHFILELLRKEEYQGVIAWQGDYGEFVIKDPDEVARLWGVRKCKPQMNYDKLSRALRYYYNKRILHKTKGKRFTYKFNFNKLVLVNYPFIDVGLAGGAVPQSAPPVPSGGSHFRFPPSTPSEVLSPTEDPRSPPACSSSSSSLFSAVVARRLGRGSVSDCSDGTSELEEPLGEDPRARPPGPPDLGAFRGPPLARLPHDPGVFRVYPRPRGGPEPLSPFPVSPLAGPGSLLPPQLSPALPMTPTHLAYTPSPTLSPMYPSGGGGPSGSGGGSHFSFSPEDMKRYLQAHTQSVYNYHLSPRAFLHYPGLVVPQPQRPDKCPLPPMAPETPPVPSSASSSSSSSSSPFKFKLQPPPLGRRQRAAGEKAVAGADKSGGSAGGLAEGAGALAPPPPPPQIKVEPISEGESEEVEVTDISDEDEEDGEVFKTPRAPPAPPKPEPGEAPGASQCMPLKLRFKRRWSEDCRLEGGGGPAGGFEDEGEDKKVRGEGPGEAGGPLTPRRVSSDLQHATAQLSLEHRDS
The settings on record: protein: recombinant; tags: N-terminal GST; dsDNA, one strand shown. The procedure, abridged:
as §1

The next assay addresses T7, ETV3L (Homo sapiens, UniProt Q6ZN32 1-361).
T7 sequence: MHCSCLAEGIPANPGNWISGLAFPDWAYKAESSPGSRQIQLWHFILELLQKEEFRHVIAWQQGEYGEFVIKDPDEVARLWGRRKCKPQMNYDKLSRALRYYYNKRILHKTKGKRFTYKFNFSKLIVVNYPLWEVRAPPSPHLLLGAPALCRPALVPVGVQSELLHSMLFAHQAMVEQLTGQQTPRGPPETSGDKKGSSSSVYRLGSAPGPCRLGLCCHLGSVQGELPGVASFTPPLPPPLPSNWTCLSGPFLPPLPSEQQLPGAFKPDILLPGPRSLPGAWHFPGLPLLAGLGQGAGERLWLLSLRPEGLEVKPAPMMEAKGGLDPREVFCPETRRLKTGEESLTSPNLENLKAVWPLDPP
The settings on record: protein: recombinant; tags: N-terminal GST; dsDNA, one strand shown. The procedure, abridged:
as §1

The next assay has as its target T8, ETS2 (Homo sapiens, UniProt P15036 1-469).
T8 sequence: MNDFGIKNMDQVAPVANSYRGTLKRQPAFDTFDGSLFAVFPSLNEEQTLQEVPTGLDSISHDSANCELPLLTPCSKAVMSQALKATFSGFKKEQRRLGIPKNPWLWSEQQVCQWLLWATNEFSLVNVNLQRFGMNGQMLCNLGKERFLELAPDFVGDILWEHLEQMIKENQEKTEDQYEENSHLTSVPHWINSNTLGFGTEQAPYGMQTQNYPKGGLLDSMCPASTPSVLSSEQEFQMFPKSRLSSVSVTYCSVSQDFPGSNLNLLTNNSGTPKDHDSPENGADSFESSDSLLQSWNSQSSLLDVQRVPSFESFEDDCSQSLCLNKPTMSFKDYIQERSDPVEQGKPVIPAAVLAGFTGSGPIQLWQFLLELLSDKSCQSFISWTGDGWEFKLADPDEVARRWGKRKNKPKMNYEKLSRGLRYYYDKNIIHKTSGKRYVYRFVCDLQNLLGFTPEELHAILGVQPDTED
The settings on record: protein: recombinant; tags: N-terminal GST; dsDNA, one strand shown. The procedure, abridged:
as §1

The target in another assay is T9, SPDEF (Homo sapiens, UniProt O95238 1-335).
T9 sequence: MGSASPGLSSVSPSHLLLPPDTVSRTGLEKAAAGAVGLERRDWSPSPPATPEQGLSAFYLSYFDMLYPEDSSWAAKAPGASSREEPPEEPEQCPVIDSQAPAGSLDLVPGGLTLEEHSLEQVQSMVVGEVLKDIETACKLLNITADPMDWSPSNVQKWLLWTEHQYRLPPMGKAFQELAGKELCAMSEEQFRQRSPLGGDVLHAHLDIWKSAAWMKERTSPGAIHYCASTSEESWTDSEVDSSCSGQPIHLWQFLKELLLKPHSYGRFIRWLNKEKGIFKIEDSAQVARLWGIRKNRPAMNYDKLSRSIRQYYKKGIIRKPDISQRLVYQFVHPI
The conditions noted are these: protein: recombinant; tags: N-terminal GST; dsDNA, one strand shown. The procedure, abridged:
as §1

Another assay deals with T10, ETV7 (Homo sapiens, UniProt Q9Y603 1-341).
T10 sequence: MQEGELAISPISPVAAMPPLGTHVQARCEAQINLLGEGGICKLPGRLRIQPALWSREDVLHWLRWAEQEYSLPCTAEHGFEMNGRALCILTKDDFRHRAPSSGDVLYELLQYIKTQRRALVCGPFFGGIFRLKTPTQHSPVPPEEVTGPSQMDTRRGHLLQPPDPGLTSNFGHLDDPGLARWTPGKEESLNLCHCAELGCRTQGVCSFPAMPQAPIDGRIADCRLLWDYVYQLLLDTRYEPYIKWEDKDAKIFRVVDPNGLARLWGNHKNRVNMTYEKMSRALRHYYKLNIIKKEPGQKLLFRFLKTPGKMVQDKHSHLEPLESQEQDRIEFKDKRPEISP
The settings on record: protein: recombinant; tags: N-terminal GST; dsDNA, one strand shown. The procedure, abridged: as §1

The next assay has as its target T11, ELF5 (Homo sapiens, UniProt Q9UKW6-2 1-255).
T11 sequence: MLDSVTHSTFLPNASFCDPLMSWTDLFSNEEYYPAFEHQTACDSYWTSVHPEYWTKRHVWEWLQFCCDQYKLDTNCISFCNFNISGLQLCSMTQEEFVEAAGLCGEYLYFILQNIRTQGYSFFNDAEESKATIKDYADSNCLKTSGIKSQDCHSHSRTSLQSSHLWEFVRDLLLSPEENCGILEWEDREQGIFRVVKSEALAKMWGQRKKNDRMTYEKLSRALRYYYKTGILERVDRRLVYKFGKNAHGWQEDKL
The conditions noted are these: protein: recombinant; tags: N-terminal GST; dsDNA, one strand shown. The procedure, abridged: as §1

The target in a further assay is T12, ETV3 (Homo sapiens, UniProt P41162-2 1-143).
T12 sequence: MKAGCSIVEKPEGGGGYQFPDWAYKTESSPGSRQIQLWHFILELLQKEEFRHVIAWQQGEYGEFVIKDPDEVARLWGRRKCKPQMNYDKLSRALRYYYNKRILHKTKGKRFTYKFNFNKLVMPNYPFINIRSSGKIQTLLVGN
The conditions noted are these: protein: recombinant; tags: N-terminal GST; dsDNA, one strand shown. The procedure, abridged: as §1

A further assay deals with ETV6 (Homo sapiens, UniProt P41212 1-452). The settings on record: protein: recombinant; tags: N-terminal GST; dsDNA, one strand shown. The procedure, abridged:
as §1

Chain of HSF1 (Q00613 whole entry): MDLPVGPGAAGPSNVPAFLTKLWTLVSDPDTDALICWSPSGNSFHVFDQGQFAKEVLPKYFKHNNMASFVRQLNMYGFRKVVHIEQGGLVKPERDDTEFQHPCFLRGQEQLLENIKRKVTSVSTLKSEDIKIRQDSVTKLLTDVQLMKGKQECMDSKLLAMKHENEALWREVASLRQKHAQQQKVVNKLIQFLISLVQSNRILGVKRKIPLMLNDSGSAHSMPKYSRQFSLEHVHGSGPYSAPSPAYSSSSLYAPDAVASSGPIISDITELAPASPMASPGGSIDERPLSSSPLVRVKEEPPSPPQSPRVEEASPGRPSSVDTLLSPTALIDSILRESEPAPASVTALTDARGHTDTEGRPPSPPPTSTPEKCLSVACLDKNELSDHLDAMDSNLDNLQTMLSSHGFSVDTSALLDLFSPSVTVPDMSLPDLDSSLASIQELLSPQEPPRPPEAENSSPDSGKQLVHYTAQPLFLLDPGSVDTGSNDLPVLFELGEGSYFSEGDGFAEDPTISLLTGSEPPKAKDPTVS
Chain of ETV5 (P41161 whole entry): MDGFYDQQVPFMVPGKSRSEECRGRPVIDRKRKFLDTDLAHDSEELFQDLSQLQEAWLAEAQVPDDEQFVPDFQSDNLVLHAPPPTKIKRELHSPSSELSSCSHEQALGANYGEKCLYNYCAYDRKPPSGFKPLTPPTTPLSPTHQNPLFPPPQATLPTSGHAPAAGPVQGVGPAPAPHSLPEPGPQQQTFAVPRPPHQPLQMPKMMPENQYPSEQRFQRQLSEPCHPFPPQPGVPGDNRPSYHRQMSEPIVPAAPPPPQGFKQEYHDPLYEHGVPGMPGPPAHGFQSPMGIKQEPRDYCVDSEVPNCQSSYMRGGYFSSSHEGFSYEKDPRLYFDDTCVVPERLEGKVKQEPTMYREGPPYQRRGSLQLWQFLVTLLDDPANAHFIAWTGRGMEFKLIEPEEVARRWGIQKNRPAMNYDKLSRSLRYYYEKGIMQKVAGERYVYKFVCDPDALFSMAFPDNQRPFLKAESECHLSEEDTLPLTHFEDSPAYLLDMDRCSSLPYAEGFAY
Chain of ETV6 (P41212 whole entry): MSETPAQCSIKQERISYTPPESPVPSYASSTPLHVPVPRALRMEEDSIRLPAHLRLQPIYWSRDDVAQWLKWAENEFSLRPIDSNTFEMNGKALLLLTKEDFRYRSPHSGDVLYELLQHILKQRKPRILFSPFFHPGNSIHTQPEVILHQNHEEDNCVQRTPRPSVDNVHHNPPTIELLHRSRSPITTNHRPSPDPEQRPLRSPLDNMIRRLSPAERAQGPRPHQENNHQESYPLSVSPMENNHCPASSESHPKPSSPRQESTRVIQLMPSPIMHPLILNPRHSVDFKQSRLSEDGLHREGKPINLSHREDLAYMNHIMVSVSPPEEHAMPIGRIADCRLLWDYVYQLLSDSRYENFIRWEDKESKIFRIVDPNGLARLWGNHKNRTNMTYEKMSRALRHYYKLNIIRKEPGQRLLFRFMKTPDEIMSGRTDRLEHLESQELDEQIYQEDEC
Chain of ETV1 (P50549 whole entry): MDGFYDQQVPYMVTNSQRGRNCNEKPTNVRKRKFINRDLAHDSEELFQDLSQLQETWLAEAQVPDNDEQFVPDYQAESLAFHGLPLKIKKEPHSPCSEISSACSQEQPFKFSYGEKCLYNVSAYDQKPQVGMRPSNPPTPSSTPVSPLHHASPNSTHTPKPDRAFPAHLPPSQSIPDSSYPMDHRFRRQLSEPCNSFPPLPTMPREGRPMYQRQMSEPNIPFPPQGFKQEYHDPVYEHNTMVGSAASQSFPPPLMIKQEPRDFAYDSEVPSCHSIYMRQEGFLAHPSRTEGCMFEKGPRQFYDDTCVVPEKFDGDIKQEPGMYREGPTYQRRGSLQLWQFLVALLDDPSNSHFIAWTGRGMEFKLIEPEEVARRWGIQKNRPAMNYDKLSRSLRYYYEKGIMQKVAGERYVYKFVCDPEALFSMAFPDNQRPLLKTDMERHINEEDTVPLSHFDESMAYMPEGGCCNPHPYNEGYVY
Chain of CRX (O43186 whole entry): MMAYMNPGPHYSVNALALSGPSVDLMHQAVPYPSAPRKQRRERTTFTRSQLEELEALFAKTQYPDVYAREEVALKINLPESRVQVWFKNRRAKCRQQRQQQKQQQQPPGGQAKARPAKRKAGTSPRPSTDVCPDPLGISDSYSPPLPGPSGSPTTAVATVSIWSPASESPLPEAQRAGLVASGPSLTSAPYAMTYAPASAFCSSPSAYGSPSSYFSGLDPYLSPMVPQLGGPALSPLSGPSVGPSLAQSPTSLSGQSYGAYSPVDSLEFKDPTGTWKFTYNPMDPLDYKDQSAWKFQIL

Turning to AATTTA, the binding signal in the assay with FEV is 1.16 fold enrichment (6-mer frequency, TF over GST control); in the assay with ETV5, 1.27 fold enrichment (6-mer frequency, TF over GST control); in the assay with HSF1 it was 1.44 fold enrichment (6-mer frequency, TF over GST control); with SPIC, 1.21 fold enrichment (6-mer frequency, TF over GST control); with ELF4, 1.21 fold enrichment (6-mer frequency, TF over GST control); in the assay with ELK4, 1.22 fold enrichment (6-mer frequency, TF over GST control). Further, the binding signal was 1.13 fold enrichment (6-mer frequency, TF over GST control) in the assay with ETV2; 1.36 fold enrichment (6-mer frequency, TF over GST control) with ELF3; 1.59 fold enrichment (6-mer frequency, TF over GST control) in the assay with CRX; 1.22 fold enrichment (6-mer frequency, TF over GST control) with ETV1; 1.27 fold enrichment (6-mer frequency, TF over GST control) with ERF; 1.25 fold enrichment (6-mer frequency, TF over GST control) in the assay with ETV3L. In addition, the binding signal with ETS2 was 1.18 fold enrichment (6-mer frequency, TF over GST control); in the assay with SPDEF it was 1.12 fold enrichment (6-mer frequency, TF over GST control); in the assay with ETV7, 1.28 fold enrichment (6-mer frequency, TF over GST control); with ELF5, 1.26 fold enrichment (6-mer frequency, TF over GST control); with ETV3, 1.22 fold enrichment (6-mer frequency, TF over GST control); with ETV6, 1.33 fold enrichment (6-mer frequency, TF over GST control).
